# About 17,000 (4.4%) of roughly 390,000 compounds were called active. Not shown: some 8% with an inconclusive outcome. The full list was thinned out, with actives kept by preference. Values without a mark were called inactive. The call rests on the fitted dose curve; in most records, active means well fitted inhibition curve with a large enough effect; inconclusive means small, poorly fitted or top-dose-only effect; inactive means no such curve, though single readings can be large or run the other way.
# Target: Lysine-specific demethylase 4A (Homo sapiens) (UniProt O75164)
# Sequence (O75164 whole entry, looked up, the tested form may be a part): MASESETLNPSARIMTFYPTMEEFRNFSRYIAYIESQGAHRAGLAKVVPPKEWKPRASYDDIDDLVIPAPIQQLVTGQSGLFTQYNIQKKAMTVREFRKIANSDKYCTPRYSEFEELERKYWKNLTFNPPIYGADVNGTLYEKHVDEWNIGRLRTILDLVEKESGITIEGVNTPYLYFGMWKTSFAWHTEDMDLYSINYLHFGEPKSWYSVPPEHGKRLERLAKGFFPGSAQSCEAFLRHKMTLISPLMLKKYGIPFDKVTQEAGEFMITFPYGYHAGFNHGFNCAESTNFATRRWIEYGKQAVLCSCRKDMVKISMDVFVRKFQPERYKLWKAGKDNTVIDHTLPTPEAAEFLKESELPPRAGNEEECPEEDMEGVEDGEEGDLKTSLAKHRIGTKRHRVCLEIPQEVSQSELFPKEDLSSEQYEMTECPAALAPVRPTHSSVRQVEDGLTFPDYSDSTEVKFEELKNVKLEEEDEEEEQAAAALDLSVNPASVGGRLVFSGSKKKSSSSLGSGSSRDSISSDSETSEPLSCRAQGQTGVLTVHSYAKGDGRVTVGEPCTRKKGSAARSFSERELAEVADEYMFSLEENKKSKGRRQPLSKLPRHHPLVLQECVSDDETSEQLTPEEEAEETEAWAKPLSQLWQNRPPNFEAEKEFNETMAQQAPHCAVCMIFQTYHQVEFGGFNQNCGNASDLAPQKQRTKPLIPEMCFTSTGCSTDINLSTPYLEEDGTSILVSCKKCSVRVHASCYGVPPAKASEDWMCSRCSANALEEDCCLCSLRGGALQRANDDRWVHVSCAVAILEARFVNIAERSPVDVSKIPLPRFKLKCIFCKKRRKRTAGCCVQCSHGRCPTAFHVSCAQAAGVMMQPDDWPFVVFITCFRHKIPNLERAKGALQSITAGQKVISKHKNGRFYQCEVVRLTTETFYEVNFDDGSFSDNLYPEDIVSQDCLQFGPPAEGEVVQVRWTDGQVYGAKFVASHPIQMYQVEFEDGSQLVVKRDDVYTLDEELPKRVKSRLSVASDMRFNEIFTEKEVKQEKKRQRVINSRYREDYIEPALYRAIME
# Test: qHTS Assay for Inhibitors of JMJD2A-Tudor Domain; further: nearly all actives have a fitted effect of over 50% in size
# Conditions: AlphaScreen JMJD2A-Tudor / H3K4me3 peptide binding; series mostly up to 114 µM; activity change, negative = inhibition: at the top concentration
# Description: JMJD2A is a jumonji-domain-containing lysine demethylase that uses Fe(II) together with 2-OG to effect oxidative demethylation of histones. Methylation is one of many […] modification that affect epigenetic transcription. […] It is proposed that the functions of JmjD2A binding to the histones, is to maintain marks after they are installed and to spread the modifications by […], establishing a self-propagating cycle for rapid methylation over a large area of chromatin. […] Thus, small molecule targeting of the JMJD2A-tudor domain interaction with its target methylhistone mark is expected to enable sophisticated experiments probing the fine regulatory pathways leading to selective demethylation of a given methyllysine locus based on the methylation state of adjacent histone marks. A quantitative high throughput AlphaScreen has been developed to identify small molecule inhibitors based on a protocol published by NCGC and SGC [4].
# Although AlphaScreen has significant advantages with its utility in a variety of epigenetic target assays, the primary screening data provided in this deposition should be used with caution due to the prevalence of screening artifacts. The top compound concentration tested was high (>100uM) in this assay, which increases number of actives and potential artifacts. An AlphaScreen counterscreen is highly recommended to be run against any putative actives to eliminate non-specific artifacts. Alternatively, one can use other AlphaScreen assays in PubChem to filter out promiscuous hits.
# [1] Lee, J. et al. Distinct binding modes specify the recognition of methylated histone H3K4 and H4K20 by JMJD2A-tudor. Nat Struct Mol Biol. 15(1); 109-11. 2008. PMID: 18084306
# [2] Yasgar, et al. Compound Management for Quantitative High-Throughput Screening. JALA. 2008 Apr;13(2):79-89. PMID: 18496600
# [3] Inglese, et al. Quantitative high-throughput screening: a titration-based approach that efficiently identifies biological activities in large chemical libraries. Proc Natl Acad Sci. 1;103(31):11473-8. 2006. PMID: 16864780
# [4] Quinn et al. A homogeneous method for investigation of methyl-dependent protein-protein interactions in epigenetics. Nucleic Acids Res., 38(2):e11. 2010. PMID: […]
# [5] Baell,Holloway. New substructure filters for removal of pan assay interference compounds (PAINS) from screening libraries and for their exclusion in bioassays. J Med Chem. 53(7):2719-40. 2010. PMID: 20131845
# NIH Molecular Libraries Probe Production Network [MLPCN]
# NIH Chemical Genomics Center [NCGC]
# Structural Genomics Consortium (SGC)
# To each well of a 1,536w plate, 2ul of JMJD2A-Tudor (final 100nM) and 1ul biotinylated histone peptide methylated at Lys4 [b-H3(1-18)K4me3] (final 50nM) were added in 1x PBS buffer, pH 7.4, containing 0.01% Tween-20, using a nanoliter dispenser. Formation of a protein-peptide complex proceeded at room temperature for 30 min. A Kalypsys pin-tool transferred 23nl of library compound solution in DMSO to each well. Following a 30 min incubation of the protein-peptide complex with compounds at room temperature, a mixture of 40 µg/mL each streptavidin-coated donor and nickel chelate acceptor AlphaScreen beads (final 10 µg/mL) was added in a 1ul dispense for a final volume of 4ul, followed by a brief centrifugation (1000 rpm, 1 min). Plates were incubated protected from the light for 20 min at room temperature. Microplates were then read on an EnVision multilabel plate reader using the 1,536 plate HTS AlphaScreen aperture (excitation time 80 ms, measurement time 240 ms).
# On the % scale 0 is the no-effect control and ±100 the full control effect; potency means the concentration at half of the fitted maximal effect.
SMILES,Potency,"activity change, negative = inhibition"
O=C(c1cc2c(s1)CCC2)N1CCN(c2ccccc2)CC1,20 µM (active),
O=c1c2ccccc2c(-c2ccc(F)cc2)nn1-c1ccc(C(F)(F)F)cc1,,28.6%
NC(=O)c1ccc(CN2CCC(Cc3ccccc3)CC2)cc1,,-11.7%
c1ccc(-c2ccccc2OCCN2CCCCC2)cc1,8.91 µM (active),
Cc1cc(C)n2ncc(C(=O)N3CCCC3)c2n1,,-14.2%
Cc1cccc(N2CCN(c3ccc(NC(=O)/C=C\C(=O)O)cc3)CC2)c1,,-14.3% [at 11.4 µM]
CC(OC(=O)c1ccc2ccccc2n1)C(=O)c1ccccc1 (configuration not stated),,-2.94% [at 11.4 µM]
Cc1ccc(Cl)cc1NC(=O)NC1COc2ccccc2C1 (configuration not stated),,-16.9%
C/C=C(/C)C(=O)Nc1cccc(C2=NOC3(C2)C[C@@H](C(N)=O)N(C(=O)C2(C)CC2)C3)c1 (some centres not stated),,-9.09%
Cc1ccc(OCCSc2nc(C)c(Cc3ccccc3)c(=O)[nH]2)cc1,,-6.6%
COc1ccccc1C(=O)NCCn1cc(SCc2ccccc2Cl)c2ccccc21,,-8.21%
CCn1c(CNS(=O)(=O)c2ccc(Cl)cc2)n[nH]c1=S,10 µM (active),
Cc1cc(C(=O)OCC(=O)Nc2nccs2)c2ccccc2n1,20 µM (active),
Cc1ccc(N(CC(=O)NCC(C)c2ccccc2)S(=O)(=O)N(C)C)cc1 (configuration not stated),,-10%
Cc1nnc(SCc2cc(=O)c3cc(F)ccc3[nH]2)n1C,,-12%
COc1ccc(CCN2C(=O)c3oc4cc(C)cc(C)c4c(=O)c3C2c2ccccc2F)cc1OC (configuration not stated),,-10.7%
O=C(Nc1ccc(F)cc1F)N1CCCN(CCOc2ccccc2)CC1,,-21.4%
Cc1cc(NC(=O)CCN2CCN(Cc3ccccc3)CC2)ccc1Br,,-31.5%
COc1cccc(C(=O)NC2(C(F)(F)F)C(=O)Nc3c2c(=O)[nH]c(=O)n3-c2ccc(C)cc2)c1 (configuration not stated),,-7.22%
Cc1ccc(Cl)cc1N(C)C(=O)C1CCCN(c2ncnc3onc(-c4ccc(F)cc4)c23)C1 (configuration not stated),,-19.4%
Cn1c(SCC(=O)N2CCCc3ccccc32)ncc(C(=O)Nc2ccc(F)cc2)c1=O,,2.27%
CCS(=O)(=O)N1CCc2cc(C(=O)N3CCN(c4ccccc4OC)CC3)ccc21,,-12.6%
O=C(Nn1cc(C(=O)N2CCN(c3ccccc3F)CC2)c2ccccc2c1=O)c1cnccn1,25.1 µM (active),
COc1cccc(/C=N\NC(=O)C2=NNC(=O)C2C)c1O (configuration not stated),56.2 µM (active),
CCN1CCc2nc3sc(C(=O)Nc4ccccc4OC(F)(F)F)c(N)c3cc2C1,,-23.5%
CCc1ccc(NC(=O)CCS(=O)(=O)c2cc3c(cc2Cl)NC(=O)CO3)cc1,,-16.8%

SMILES,Potency,"activity change, negative = inhibition"
Cc1ccc(C2=C/C(=C\c3cccnc3)C(=O)O2)cc1,,-18.6%
CCN(CC)S(=O)(=O)c1ccc2c(c1)N(CC(=O)NCc1ccccc1)C(=O)CS2,,5.09%
CCC(C)[C@@H](C(=O)N1CCNCC1)n1cc(CCCCN)nn1 (some centres not stated),,-14.4%
CCOC(=O)c1oc2ccc(S(=O)(=O)n3nc(-c4ccccc4OC)cc3N)cc2c1C,,-22.2%
COc1ccc(CNC(=O)CS(=O)Cc2nc(-c3cccc(C)c3)oc2C)cc1 (configuration not stated),,-14.5%
Cc1ccccc1C(=O)Nc1ccc(N2CCCCCC2)cc1,14.1 µM (active),
CCn1cc(NC(=O)Nc2ccc(OC)c(OC)c2)c(C(N)=O)n1,,-5.88%
C=C1c2c(Cl)ccc(O)c2C(O)=C2C(=O)[C@]3(O)C(O)=C(C(N)=O)C(=O)[C@@H](N(C)C)[C@@H]3[C@@H](O)C12 (some centres not stated),2 µM (active),
Cc1ccc(C(=O)Nc2c(C(=O)NC(C)(C)C)oc3ccccc23)cc1,,6.8%
COc1ccc(OC)c(-n2nnc(-c3nc(-c4cc(OC)c(OC)c(OC)c4)no3)c2C)c1,,-14%
CCN1CCN(CCNC(=O)c2ccc(/C=C3/Sc4ccccc4N(Cc4cccc(C)c4)C3=O)cc2)CC1,50.1 µM (active),
Cc1cc2c(cc3c(SCc4nc(-c5ccccc5)oc4C)nnc(C)n32)o1,,-10.6%
COc1ccc(C(=O)NCCCN2CCOCC2)cc1Br,,-4.92%
OCc1cnc(SCc2ccc(F)cc2)n1Cc1ccc(F)cc1,,-28.4%
Cc1cc(C)cc(C(=O)NC2C(=O)N3C(C(=O)O)=C(CSc4nnc(C)s4)CSC23)c1 (configuration not stated),79.4 µM (active),
CN1CCN(CCCNC(=O)c2ccc(/C=C3\Oc4ccccc4N(Cc4ccc(Cl)cc4)C3=O)cc2)CC1,,-1.17%
Cc1cc(NC(=O)COc2ccccc2C#N)no1,,-12.1%
O=C(c1cccc(Cl)c1)N1CCN(CCc2ccncc2)CC1,,-0.662%
CC(=O)c1ccccc1NC(=O)C1CC(=O)N(c2ccc3c(c2)OCCO3)C1 (configuration not stated),,-18.8%
C=CCOc1cccc(C2NC(=O)c3ccccc3O2)c1 (configuration not stated),,-17.8%
CC(=O)Nc1c(C)nn(-c2ccccc2)c1N1CCC(C(=O)Nc2cc(Cl)ccc2C)CC1,,-14%
CCCCCCSc1ccc([C@@H]2[C@H]3C(=O)N(CC)C(=O)[C@H]3[C@]3(C(=O)OC)CCCCN23)cc1,,-7.64%
COc1ccccc1CNC(=O)c1ccc(-n2c(C)cc3c2CCCC3)cc1,,-28.7%
C/C(=N\Nc1cccc(C(=O)O)c1)c1ccc2c(c1)Nc1ccccc1S2,56.2 µM (active),
CCc1ccccc1NC(=O)Cc1ccc(NC(=O)N2CCCCc3ccccc32)cc1,,-15%
CC(C)(C)OC(=O)N1CCC(c2c(C(=O)NCc3ccccn3)cnn2-c2ccc(F)cc2)CC1,,-5.83%
